# Test results as given in PubChem BioAssay (EPA / NIEHS).
# Active and inactive are the calls of the source. Rule for the calls: active = hit-call score of the fitted dose curve at least 0.9, where 1 is the maximum; inactive = score below 0.9.
# Read-out: Transforming growth factor beta 1 (TGFb1), TGFB1 (gene 7040)
# Experiment: BSK_BE3C_TGFb1: BioMAP Diversity Plus: BE3C Assay for Transforming growth factor beta 1 (TGFb1) Biomarker Activity (AID 2283036)
# Conditions: primary human bronchial epithelial cells; actives raise or lower the signal
# Protocol: BSK_BE3C is a cell-based, multiplexed-readout assay that uses bronchial epithelial cell, a human lung primary cell, with measurements taken at 24 hours after chemical dosing in a 96-well plate.BSK_BE3C_TGFb1 is an assay component measured in the BSK_BE3C assay. It measures TGF-b1 antibody related to regulation of gene expression using ELISA technology.Data from the assay component BSK_BE3C_TGFb1 was analyzed into 1 assay endpoint. This assay endpoint, BSK_BE3C_TGFb1, was analyzed with bidirectional fitting relative to DMSO as the negative control and baseline of activity. Using a type of binding reporter, gain or loss-of-signal activity can be used to understand changes in the signaling as they relate to the gene TGFB1. Furthermore, this assay endpoint can be referred to as a primary readout, because this assay has produced multiple assay endpoints where this one serves a signaling function. To generalize the intended target to other relatable targets, this assay endpoint is annotated to the growth factor intended target family, where the subfamily is transforming growth factor beta.
# The levels of cell surface (or secreted, indicated by the prefix "s") biomarker endpoints were measured by ELISA. Overt cytotoxicity to cells in confluent adherent cultures (all systems other than the BT system) was assessed by measuring total protein levels using sulforhodamine B (SRB) staining in parallel cultures at the time of biomarker measurements, indicated as SRB endpoints. For proliferation assays for adherent cell types, individual cell types are cultured at sub-confluence and relative cell numbers quantified by SRB staining at time points optimized for each system (48 h: 3C and CASM3C systems; 72 h: BT and HDF3CGF systems; 96 h: SAg system). SRB was performed by staining cells with 0.1% SRB after fixation with 10% TCA and reading wells at 560 nm.Viability and proliferation of PBMC (T cells) was quantified by Alamar Blue reduction for the SAg and BT systems. For PBMC viability (referred to as PBMC Cytotoxicity within the assay endpoint names), cells were plated (75,000/well in a 96-well plate) and then chemical samples added for 1 h before addition of activators, SEB and TSST-1 (20 ng/mL final concentration each). Cells were incubated for 90 h. Then, Alamar Blue (20 uL/well) (Invitrogen, Cat DAL1100) was added for 6 h, and the plates were read with a fluorescence microplate reader at 546/580 nm (excitation/emission). For PBMC proliferation, cells were plated and activated as above but incubated for only 16 h prior to addition of Alamar Blue. Plates were read after 6 h.
Structure (SMILES),outcome,AC50
CC[C@H]1CC[C@H](NCc2cc3c(cc2OC)[C@H]2C[C@H]2C(=O)N3C)[C@H](c2ccccc2)N1,inactive,–
Oc1ccc2c(c1)-c1ccccc1C2,inactive,–
CCOC(=O)COc1ccc2c(c1)CC(NCC(O)c1cccc(Cl)c1)CC2 (stereo not given),–,29 µM (active)
O=c1n(CC2CO2)c(=O)n(CC2CO2)c(=O)n1CC1CO1 (stereo not given),inactive,–
O=C(NS(=O)(=O)/C=C/c1ccccc1)c1ccc(F)cc1Cl,inactive,–
CC(=O)OC[C@H]1O[C@@](COC(C)=O)(O[C@H]2O[C@H](COC(C)=O)[C@@H](OC(C)=O)[C@H](OC(C)=O)[C@H]2OC(C)=O)[C@@H](OC(C)=O)[C@@H]1OC(C)=O,inactive,–
Cn1cnc([N+](=O)[O-])c1Sc1ncnc2nc[nH]c12,inactive,–
O=C(CCCCCCCCc1cccnc1)N1CCC(C=C(c2ccccc2)c2ccccc2)CC1,–,23.7 µM (active)
CC(C)CCCCCCCOC(=O)CCCCC(=O)OCCCCCCCC(C)C,inactive,–
CCc1cc(SCc2sc(-c3ccc(C(F)(F)F)cc3)nc2CN2CCN(c3ccc(OC)cc3)CC2)ccc1OCC(=O)O,–,5.17 µM (active)
CNS(=O)(=O)c1cc(C(=O)N2CCC(CCN3C4CCC3CC(n3c(C)nc5ccccc53)C4)(c3cccc(F)c3)CC2)c(Cl)cc1F (stereo not given),inactive,–
CC1(C)C(=O)N(Br)C(=O)N1Br,inactive,–
CNCc1ccc(NC(=O)c2c[nH]c3c2C(=O)CCC3)cc1,inactive,–
CCCCCCCCO,inactive,–
CCC(C)(C)C(=O)O[C@H]1C[C@@H](C)C=C2C=C[C@H](C)[C@H](CC[C@@H]3C[C@@H](O)CC(=O)O3)[C@H]21,–,27.1 µM (active)
Nc1nc2ncc(CNc3ccc(C(=O)N[C@@H](CCC(=O)O)C(=O)O)cc3)nc2c(=O)[nH]1,inactive,–
C1N2CN3CN1CN(C2)C3,inactive,–
CC[C@H](C)C(=O)O[C@H]1C[C@@H](C)C=C2C=C[C@H](C)[C@H](CC[C@@H]3C[C@@H](O)CC(=O)O3)[C@H]21,–,34 µM (active)
O=C(OC[C@H]1O[C@@H](OC(=O)c2cc(O)c(O)c(OC(=O)c3cc(O)c(O)c(O)c3)c2)[C@H](OC(=O)c2cc(O)c(O)c(OC(=O)c3cc(O)c(O)c(O)c3)c2)[C@@H](OC(=O)c2cc(O)c(O)c(OC(=O)c3cc(O)c(O)c(O)c3)c2)[C@@H]1OC(=O)c1cc(O)c(O)c(OC(=O)c2cc(O)c(O)c(O)c2)c1)c1cc(O)c(O)c(OC(=O)c2cc(O)c(O)c(O)c2)c1,–,9.35 µM (active)
C[C@](N)(Cc1ccc(O)c(O)c1)C(=O)O,inactive,–

Structure (SMILES),outcome,AC50
C=CC(=C)CCC=C(C)C,inactive,–
CC1=CC(=O)CC(C)(C)C1,inactive,–
Cn1c(=O)c2c(ncn2C)n(C)c1=O,inactive,–
COC(=O)c1c(Cl)c(Cl)c(C(=O)OC)c(Cl)c1Cl,inactive,–
COc1ccc(-n2nc(C(F)F)cc2-c2ccc(S(C)=O)cc2)cc1 (stereo not given),inactive,–
CC(C)CC(C)(O)C#CC(C)(O)CC(C)C (stereo not given),inactive,–
CCCCC(CC)COC(=O)CCCCCCCCC(=O)OCC(CC)CCCC (stereo not given),inactive,–
CC(C)CCO,inactive,–
COc1ccc(/C=C/S(=O)(=O)NC(=O)c2ccc(C)cc2Cl)cc1,inactive,–
CCn1nc(Cc2ccccc2)cc1C1CCN(C[C@H]2C[C@H](N(C)[C@@H](C(=O)O)C(C)C)C[C@@H]2c2cccc(F)c2)CC1,inactive,–
Nc1ccc(Nc2ccccc2)cc1,inactive,–
O=C(O)c1cccc(N(Cc2cccnc2)c2ccc(OC(F)F)c(OC(F)F)c2)c1,inactive,–
O=C(O)c1cc(N=Nc2ccc(S(=O)(=O)Nc3ccccn3)cc2)ccc1O,inactive,–
O=C1CCCCCN1,inactive,–
CC(C)=CCCC(C)CCO (stereo not given),inactive,–
Cc1ccc(O)cc1,inactive,–
CC/C(=C\C(=N/O)C(N)=O)C(C)[N+](=O)[O-] (stereo not given),inactive,–
COCCOc1cc2cc(C(=O)NC3CCN(C(C)C)CC3)n(CC(=O)Nc3ccc(Cl)cn3)c2cn1,inactive,–
COCCOCCOCCOC,inactive,–
CC(=O)OCCC(C)C,inactive,–
